Experimental data taken from PubChem BioAssay (Tox21).
Inconclusive results are not listed. Where a call stands in place of a potency, no number is given. The source made the active and inactive calls. Calls follow the shape of the dose curve; as a rule, active = well fitted inhibition curve with a large enough effect in the repeat runs; inconclusive = weak or mixed curves; inactive = flat fitted curve, though single readings scatter.

biological target: Voltage-gated inwardly rectifying potassium channel KCNH2 (Homo sapiens) (UniProt Q12809); experiment: Human Ether-a-go-go-Related Gene (hERG) channel small molecule antagonists: fluorescence cell-based qHTS assay (AID 1671200); conditions: hERG-U2OS cells, FluxOR thallium flux fluorescence; series mostly up to 76.8 µM; also: nearly all actives have a fitted effect of over 50% in size
Text: National Center for Advancing Translational Sciences [NCATS]
U.S. Environmental Protection Agency [EPA]
National Institutes of Environmental Health Sciences [NIEHS]
National Toxicology Program [NTP]
U.S. Food and Drug Administration [FDA]
Mutations in the hERG channel cause Long QT (LQT) syndrome. LQT syndrome is a cardiac disorder which can cause ventricle arrhythmia and sudden death. Additionally, compounds which block the hERG channel can cause acquired LQT syndrome. Several FDA approved drugs have been removed from the market due to their hERG blocking activity. A cell-based hERG channel inhibition assay can be used to screen chemical compounds that inhibit hERG channel. This assay measures hERG channel activity using thallium ions as surrogate ions to measure potassium into the cells.
Tox21 Assay Protocol Summary:
hERG-U2OS cells were resuspended in culture medium and dispensed into 1536-well, black wall/clear-bottom plates at 1000cells/well/3uL using a Multidrop Combi dispenser (Thermo Fisher, Waltham, MA). After plates were incubated at 37 C overnight, 3 uL of Loading Buffer provided by FluxOR II Potassium Ion Channel Assay kit (Thermo, Carlsbad, CA) was added to each well. The assay plates were then incubated at room temperature in the dark for 1h. […] After the assay plates were incubated at room temperature for 10 min, 1 uL of Stimulus Buffer provided by FluxOR II Potassium Ion Channel Assay kit was added into each well and fluorescence intensity (480nm excitation/540nm emission) was continuously measured for 2 min at 1 second intervals using a Functional Drug Screening System (FDSS) 7000EX kinetic plate reader (Hamamatsu, Japan).

Sequence of Voltage-gated inwardly rectifying potassium channel KCNH2 (Homo sapiens) (Q12809 whole entry, looked up): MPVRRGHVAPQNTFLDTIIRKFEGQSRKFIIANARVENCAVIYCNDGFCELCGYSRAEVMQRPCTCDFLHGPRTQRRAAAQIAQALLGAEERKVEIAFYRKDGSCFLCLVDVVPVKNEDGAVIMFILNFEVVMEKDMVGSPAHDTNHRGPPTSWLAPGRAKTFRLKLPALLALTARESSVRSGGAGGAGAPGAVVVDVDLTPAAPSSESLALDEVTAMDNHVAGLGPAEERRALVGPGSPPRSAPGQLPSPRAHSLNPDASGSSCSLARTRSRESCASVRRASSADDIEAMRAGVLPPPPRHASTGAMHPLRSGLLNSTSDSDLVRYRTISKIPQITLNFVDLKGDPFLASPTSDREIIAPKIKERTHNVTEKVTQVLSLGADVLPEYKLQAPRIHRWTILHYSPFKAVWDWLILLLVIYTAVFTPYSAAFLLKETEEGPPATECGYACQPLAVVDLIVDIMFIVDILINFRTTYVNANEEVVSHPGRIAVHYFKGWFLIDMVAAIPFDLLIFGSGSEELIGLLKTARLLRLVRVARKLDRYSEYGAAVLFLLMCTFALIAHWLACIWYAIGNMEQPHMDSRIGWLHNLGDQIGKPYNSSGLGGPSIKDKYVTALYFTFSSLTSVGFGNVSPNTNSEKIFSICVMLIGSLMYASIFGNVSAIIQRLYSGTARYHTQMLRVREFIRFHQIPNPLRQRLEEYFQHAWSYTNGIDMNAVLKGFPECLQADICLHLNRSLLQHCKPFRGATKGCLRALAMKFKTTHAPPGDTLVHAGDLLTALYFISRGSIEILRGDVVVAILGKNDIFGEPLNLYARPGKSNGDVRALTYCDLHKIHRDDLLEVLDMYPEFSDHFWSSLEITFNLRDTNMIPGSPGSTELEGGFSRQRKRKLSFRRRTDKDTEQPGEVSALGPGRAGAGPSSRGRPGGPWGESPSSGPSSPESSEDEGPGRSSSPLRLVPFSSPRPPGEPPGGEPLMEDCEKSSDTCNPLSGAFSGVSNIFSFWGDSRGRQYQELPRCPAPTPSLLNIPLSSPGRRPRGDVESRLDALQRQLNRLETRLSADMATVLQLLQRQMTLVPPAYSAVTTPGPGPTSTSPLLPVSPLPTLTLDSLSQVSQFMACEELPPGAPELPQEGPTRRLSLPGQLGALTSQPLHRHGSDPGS

SMILES	Potency	activity change, negative = inhibition
CCCCC(=O)O[C@]1(C(=O)CO)[C@H](C)C[C@H]2[C@@H]3CCC4=CC(=O)C=C[C@]4(C)[C@@]3(F)[C@@H](O)C[C@@]21C	inactive	–
CCN(O)CC	inactive	–
COc1ccc(Nc2ccc(OC)cc2)cc1	inactive	–
O=c1[nH]c(=O)n([C@H]2C[C@H](O)[C@@H](CO)O2)cc1C(F)(F)F	inactive	–
O=C(CCCl)NCc1ccccc1	inactive	–
CCCCNCCCC	inactive	–
CCCOCCC	inactive	–
C[C@@H](N)C(=O)O	inactive	–
CCCCCCCOC(=O)CCC	inactive	–
NS(=O)(=O)c1cc(-c2nn[nH]n2)c(NCc2cccs2)cc1Cl	inactive	–
O=C1CCCCC1C1CCCCC1 (stereo not given)	inactive	–
CC(C)OC(C)C	inactive	–
CCCCCCC	inactive	–
CCCCCCCCCCCCOCCOS(=O)(=O)O	inactive	–
CN1CCN(N)CC1	inactive	–
C=CCc1cc(OC)c(O)c(C(=O)NCCO)c1	inactive	–
NC(Cc1ccc(F)cc1)C(=O)O (stereo not given)	–	3.14% [at 6.97 µM] (inactive)
CC(C)C1=CC2=CC[C@@H]3[C@](C)(CCC[C@@]3(C)C(=O)O)[C@H]2CC1	inactive	–
OCC(CBr)(CBr)CBr	inactive	–
CC(C)C(=O)OCC(C)(C)C(O)C(C)C (stereo not given)	inactive	–

SMILES	Potency	activity change, negative = inhibition
CN(CCCN1c2ccccc2CCc2ccccc21)CC(=O)c1ccc(Cl)cc1	inactive	–
Clc1cccc(-c2cc(Cl)cc(Cl)c2)c1	inactive	–
CC1=C(O)C(=O)OC1C (stereo not given)	inactive	–
ClC(Cl)Cl	inactive	–
Cc1ccc(C)c(N)c1	inactive	–
C[C@]12C(=O)OC(=O)[C@H]1[C@H]1C=C[C@@H]2C1	inactive	–
O=[N+]([O-])c1nccn1CO[C@@H](CO)[C@H](O)CO	inactive	–
CC(=O)OC(C)OC(C)=O	inactive	–
Cc1ccc([N+](=O)[O-])cc1Cl	inactive	–
CCCC1CCC(=O)O1 (stereo not given)	inactive	–
C=O	inactive	–
C=Cc1ccccc1	inactive	–
COc1cc(Cl)ccc1Cl	inactive	–
CCCCCCCCOC(=O)CCCCCCCCC(=O)OCCCCCCCC	inactive	–
CN1CCN(c2c(F)cc3c(=O)c(C(=O)O)cn4c3c2SCC4)CC1	inactive	–
COC(=O)N[C@H](C(=O)N[C@@H](Cc1ccccc1)[C@@H](O)CN(Cc1ccc(-c2ccccn2)cc1)NC(=O)[C@@H](NC(=O)OC)C(C)(C)C)C(C)(C)C	inactive	–
CN(C)Cc1ccccc1	inactive	–
CCCOc1ccc2c(c1)CC[C@@H]1[C@@H]2CC[C@]2(C)C(OC)CC[C@@H]12 (stereo not given in full)	inactive	–
ICCc1ccccc1	inactive	–
OCCN1CCN(CCO)CC1	inactive	–
